For 22 sequences, PBM binding z-score results are on record in the supplement of paper PMC6555819.

For the assay, the system named is PPARg:RXRa DBDmut IVT, anti-RXR (DBD mutation: RXRa K156A/R161A, NR concentration 270 nM, RXRa partner concentration 90 nM). Nature of the assay: PBM binding z-score (relative to random genomic background probes); higher = stronger binding; sequences stand for … in GC…GCGATTGACAGCGTAGAATGAAGG
The gist of the method:
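For binding z-scores, the reference was random background probes on custom Agilent 4×180K protein-binding microarrays. These arrays were incubated 1 h with ligand-free nuclear receptor dimers in PBS pH 7.4, 2% milk, 0.02% Triton X-100, 1 mM DTT, 0.2 mg/mL BSA and 0.4 mg/ml salmon testes DNA. Fluorescence was scanned after antibody detection of each partner (one per run) and regression-normalized.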
ATCTCTAGGTAAAGATAGTTCGGTGAATGCAAAT returned a PBM binding z-score of 2.2.
TCTAGCAGTCCAGAGGGTCACTCAAGAGGTACGG came in with a PBM binding z-score of 0.669.
Under CCTAGCAGGCCAATCTGGGACACTCAAGGCTTGA stands 3.13; under TCTGACAGGTGAAGGTAACTCAGGTACGCAGTCG, 2.21.
Then TATACAGGCTCAAAGGCCAGAGTACGAATGTCGA, with -0.518; and GGAACGAGGGCATTCGAGTTAATAGCATGGCGAT, with 3.25; and CCTACTGGGCCAATGGTCATTGATTCCAATGCTC, with 3.79.
Under GCTGCTAGGTCAACTGATGGTCGGCTAAAGCTCG stands 4.58; under ACTCGGAGGACCAAGGTCAGAGCTACGCCAGTGA, -0.502.
Sequence GGAACGAAGGCAAAGTTGATAGCATCTGTCGACG gave a PBM binding z-score of -0.211.
GGAACGAGGGCATGCGAGTTGATAGCATGGCGAT yielded a PBM binding z-score of 2.78.
In turn, TCTTGTAGATCACGCAGGTTAAGAAAGCCTGAGT showed a PBM binding z-score of 2.2.
Take TCTTGTAGAACAAGCAGGTTAAGAAAGCCTGAGT: the PBM binding z-score is 1.62.
The sequence AATACCGGGTCATCGTAGGCCAGAGTACGCACAG showed a PBM binding z-score of 2.9.
For the sequence CCTAGCAGGCCAATCTGAGTCACTCAAGGCTTGA, the PBM binding z-score amounted to 1.42.
Sequence AGTCAAAGTTCATCTAGGTAAGGTAAGATATGCT registered a PBM binding z-score of 0.598.
Under AGAACAAGGGCAATGAGTTGATAGCACGGGTGGC stands 2.52.
Then CAAACTAGGGCACAGAGGTCAAAGTCCGTGCGTA, with 7.7.
The sequence ATCGAAAGGTCGACGGGGTGAGTATACACCGTTT had a PBM binding z-score of 0.683.
On to TAGCCGAGGTCATGGGCCAGTATACCACGCGAAC, for which the PBM binding z-score came out at 1.94.
In the case of TCTAGTTGGTCACGGAGGTAACACACGACGGGTA, the PBM binding z-score stood at 2.14.
Then CCTACTGGGCCAGGGTCATTGATCAGTCAAAGCA, with 1.49.
